Reference: PubChem BioAssay (NCATS)
Records with an inconclusive call do not appear. Entries that show only a call come without a potency. Active and inactive are the calls of the source. Calls follow the shape of the dose curve; as a rule, active = well fitted curve in the direction sought with a large enough effect in the signal ratio, with a control signal flat (not every such curve was filed as active); inconclusive = small, poorly fitted or top-dose-only effect, or effect the other way, or a change in a side signal; inactive = no such curve, though single readings can be large or run the other way; the % refers to the signal ratio.

The compounds below were run against Estrogen receptor (Homo sapiens) (UniProt P03372) (assay: qHTS assay for small molecule antagonists of estrogen receptor alpha signaling (AID 588513)). Settings: ER-alpha-UAS-bla HEK293, beta-lactamase ratio, antagonist mode; series mostly up to 76.9 µM.
Estrogen receptor (Homo sapiens), sequence (P03372 whole entry, looked up): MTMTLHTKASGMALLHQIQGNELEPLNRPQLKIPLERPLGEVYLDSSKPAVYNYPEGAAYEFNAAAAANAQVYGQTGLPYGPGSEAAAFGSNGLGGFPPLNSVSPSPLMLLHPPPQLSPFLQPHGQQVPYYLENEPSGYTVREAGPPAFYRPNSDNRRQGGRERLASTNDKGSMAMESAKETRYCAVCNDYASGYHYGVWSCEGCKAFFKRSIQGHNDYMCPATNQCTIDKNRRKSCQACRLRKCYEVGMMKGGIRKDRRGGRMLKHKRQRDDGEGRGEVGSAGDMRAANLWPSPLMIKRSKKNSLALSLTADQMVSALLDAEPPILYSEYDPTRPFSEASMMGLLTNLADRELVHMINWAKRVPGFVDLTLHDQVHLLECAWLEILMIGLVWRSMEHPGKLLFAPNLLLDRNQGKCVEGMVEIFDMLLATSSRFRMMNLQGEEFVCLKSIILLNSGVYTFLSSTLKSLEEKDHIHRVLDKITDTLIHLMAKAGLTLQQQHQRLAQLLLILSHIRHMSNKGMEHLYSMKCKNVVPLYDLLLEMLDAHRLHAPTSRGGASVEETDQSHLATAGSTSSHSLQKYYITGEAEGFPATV
Description: NIH Chemical Genomics Center [NCGC]
U.S. Environmental Protection Agency [EPA]
National Institutes of Environmental Health Sciences [NIEHS]
National Toxicology Program [NTP]
Estrogen receptor alpha (ER-alpha) is an important member of nuclear hormone receptors. ER-alpha plays important role in breast cancer as well as in other women's health issues. The majority of breast cancers is estrogen receptor (ER) positive and depends on estrogen for growth. There is also growing concern for some of environmental chemicals which may contribute the increasing the incidence of breast cancer. Therefore, it is important to understand the effect of environmental chemicals in ER-alpha signaling pathway.
NCGC Assay Protocol Summary
Using a beta-lactamase reporter-gene under control of the ER response element, a cell-based assay [ER-alpha-UAS-bla GripTiteTM cell-Based Assay from Invitrogen] was used to measure ER-alpha signaling pathway in antagonist mode. ER-alpha-UAS-bla-GripTite HEK 293 cells were used with assay medium containing 2% charcoal/dextran treated FBS, 0.1 mM NEAA and 1 mM sodium pyruvate. Cells were cultured in this assay medium overnight in the flasks before the assay. The assay was performed in clear bottom black Greiner 1536-well plates. 17-beta-estradiol was used as a positive control in the screen. Library compounds were measured for their ability to inhibit the reporter gene activity. Compounds were screened in a titration series in 1536-well format. […] Data was normalized relative to 17-beta-estradiol control (0.5nM, 100%), and DMSO only wells (basal, 0%). Concentration-response titration points for each compound were fitted to the Hill equation yielding concentrations of half-maximal inhibition (IC50) and maximal response (efficacy) values.
qHTS protocol for ER-alpha beta-lactamase assay in antagonist mode
[Step] [Parameter] [Value] [Description]
1. Reagent; 5 uL; 5000 cells/well
2. Incubation; 37 C for 4 hrs
- Dose response, Start 38uM, 1:2 dilutions with duplicates
- Two columns with 38 and 19uM (final) concentration.
5. Agonist (Stimulator); 1uL; 17-beta-estradiol at 0.5nM (final) concentration
6. Incubation; 37 C for 18 hrs
7. Detection reagent; 1 uL of CCF4-dye
8. Incubation; RT for 2 hrs
9. Detection; Fluorescence; Envision plate reader or Acumen plate reader
`c1ccc2c(c1)Cc1ccccc1-2` was tested, and the Potency was “inactive”. `CC1(C)CC(NCCCCCCNC2CC(C)(C)NC(C)(C)C2)CC(C)(C)N1` was tested, and the Potency was “inactive”. For `c1cc(-c2ccncc2)ccn1`, the Potency was “inactive”. `CC(C)OC(=O)c1ccccc1C(=O)OC(C)C` was tested, and the Potency was “inactive”. For `CCCCCCCCCc1ccccc1`, the Potency was “inactive”. `O=S(=O)(O)c1cc(S(=O)(=O)O)c2c(N=Nc3ccccc3)c(O)ccc2c1` was tested, and the Potency was “inactive”. `CC(C)c1ccc(C(C)C)cc1` was tested, and the Potency was “inactive”. With `CCCC/C=C/CCCCO` the Potency was “inactive”. In the case of `CCOC(=O)C1=NN(c2ccc(Cl)cc2Cl)C(C)(C(=O)OCC)C1` (stereo not given), the Potency is reported as “inactive”. `CCCCCCCCCCCCCCC(=O)OC` was tested, and the Potency was “inactive”. `CCCCOCCOCCOC(C)=O` was tested, and the Potency was “inactive”. With `Fc1ccc(Br)cc1` the Potency was “inactive”. `Brc1ccc(Br)c(Br)c1` was tested, and the Potency was “inactive”. In the case of `c1ccc(OCCOc2ccccc2)cc1`, the Potency is reported as “inactive”. `CC(=O)N(CCN(C(C)=O)C(C)=O)C(C)=O` was tested, and the Potency was “inactive”. With `CC1(C)CC(N)CC(C)(CN)C1` (stereo not given) the Potency was “inactive”. For `O=C(OCCOCCOC(=O)c1ccccc1)c1ccccc1`, the Potency was “inactive”. `CCCCCCCCC(=O)O` was tested, and the Potency was “inactive”. With `OC1CCC(C2CCCCC2)CC1` (stereo not given) the Potency was “inactive”. With `CSC(=O)c1cccc2nnsc12` the Potency was “inactive”. For `Cn1sccc1=O`, the Potency was “inactive”. In the case of `CC(C)C(=O)OCC(C)(C)C(O)C(C)C` (stereo not given), the Potency is reported as “inactive”. In the case of `CC(C)OB(OC(C)C)OC(C)C`, the Potency is reported as “inactive”. With `Cc1ccc(C(C)(C)C)c(O)c1` the Potency was “inactive”. With `C=C[Si](OCCOC)(OCCOC)OCCOC` the Potency was “inactive”. `CCCCCCCC(=O)OC` was tested, and the Potency was “inactive”. For `CCC/C(=N\OCC)C1=C(O)CC(O)(CC(C)S(=O)(=O)CC)CC1=O` (stereo not given), the Potency was “inactive”. In the case of `CC(C)(C)c1n[nH]c(=O)n(N)c1=O`, the Potency is reported as “inactive”. In the case of `CC(C)(C)c1cccc(C(C)(C)C)c1O`, the Potency is reported as “inactive”. In the case of `CS/C(=N\O)C(=O)N(C)C`, the Potency is reported as “inactive”. In the case of `CC(C)(C)C(O)/C(=C\c1ccc(Cl)cc1)n1cncn1` (stereo not given), the Potency is reported as “inactive”. `COC(=O)c1cccc(C)c1S(=O)(=O)NC(=O)Nc1nc(OCC(F)(F)F)nc(N(C)C)n1` was tested, and the Potency was “inactive”. For `CCOC(=O)c1ccccc1C`, the Potency was “inactive”. With `CCCCOCCOCCOCCO` the Potency was “inactive”. In the case of `CCCCCCCCCC(C)=O`, the Potency is reported as “inactive”. `Cc1ccc(S(=O)(=O)N=C=O)cc1` was tested, and the Potency was “inactive”. In the case of `CCCOC(=O)c1ccc(C(=O)OCCC)nc1`, the Potency is reported as “inactive”. In the case of `CC(C)c1cccc(C(C)C)c1`, the Potency is reported as “inactive”. With `CC(C)Cc1c(C(=O)O)c(C(F)F)nc(C(F)(F)F)c1C1=NCCS1` the Potency was “inactive”. With `CC1=CC2C3CC(C=C3C)C2C1` (stereo not given) the Potency was “inactive”.
